Measured values published in PubChem BioAssay (EPA / NIEHS).
Inconclusive results are not listed. Activity calls are given as the source filed them. The calls were made as follows, unless noted: active = hit-call score of the fitted dose curve at least 0.9, where 1 is the maximum; inactive = score below 0.9.

How the values were obtained:
[1] = ATG_TAL_CIS: Attagene CIS-FACTORIAL HepG2 Assay for human TAL Basal Promoter (AID 2282966); conditions: HepG2 Attagene cis-factorial TAL promoter reporter; actives raise or lower the signal;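 also: background control endpoint measuring basal TAL promoter reporter mRNA not a specific factor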
Outline: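 Fluorescence of labelled reporter cDNA fragments, resolved by capillary electrophoresis, gave the readout. Human HepG2 liver cells carried transiently transfected cis-element reporter units and were treated for 24 hours; activity was fitted bidirectionally against DMSO.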

[2] = ATG_TGFb_CIS: Attagene CIS-FACTORIAL HepG2 Assay for human Transforming Growth Factor (TGF) (AID 2282967); conditions: HepG2 Attagene CIS TGFb reporter, mRNA transcription; actives raise or lower the signal
Outline: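 After a 24-hour incubation with compound, transfected HepG2 cells were lysed for RNA; reporter cDNA was amplified, fluorescently end-labeled and separated by CE. DMSO served as baseline for bidirectional fits.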

[3] = molecular target: Estrogen receptor (Homo sapiens) (UniProt P03372); test: ATG_ERa_TRANS: Attagene TRANS-FACTORIAL HepG2 Assay for human Estrogen Receptor alpha (ERa) (AID 2282970; active = hit-call score of the fitted dose curve at least 0.9, where 1 is the maximum); conditions: HepG2 Attagene TRANS ERa GAL4 reporter, mRNA
Estrogen receptor (Homo sapiens), sequence (P03372 whole entry, looked up, the tested form may be a part): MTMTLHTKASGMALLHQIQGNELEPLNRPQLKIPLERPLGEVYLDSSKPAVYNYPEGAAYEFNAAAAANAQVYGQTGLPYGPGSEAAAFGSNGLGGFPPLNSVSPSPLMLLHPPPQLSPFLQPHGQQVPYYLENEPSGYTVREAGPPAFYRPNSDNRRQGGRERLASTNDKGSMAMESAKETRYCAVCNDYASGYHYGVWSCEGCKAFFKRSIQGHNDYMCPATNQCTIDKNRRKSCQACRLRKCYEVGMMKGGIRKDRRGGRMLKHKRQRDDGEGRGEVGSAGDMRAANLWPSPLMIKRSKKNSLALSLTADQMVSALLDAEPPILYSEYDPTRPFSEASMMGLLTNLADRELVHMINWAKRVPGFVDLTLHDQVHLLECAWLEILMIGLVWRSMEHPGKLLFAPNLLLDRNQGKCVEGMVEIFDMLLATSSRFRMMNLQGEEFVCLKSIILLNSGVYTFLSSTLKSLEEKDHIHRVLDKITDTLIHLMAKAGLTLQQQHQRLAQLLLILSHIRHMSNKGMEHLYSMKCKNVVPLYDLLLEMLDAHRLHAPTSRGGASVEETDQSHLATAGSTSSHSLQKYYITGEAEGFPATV
Outline: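 Human liver HepG2, transient transfection of multiple GAL4-UAS reporter units; TRANS format (exogenous NR-Gal4 chimera). 24 h dosing. Readout: reporter mRNA, RT-PCR, 6-FAM primer extension, HpaI digest, capillary electrophoresis. Positive direction vs DMSO.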

[4] = molecular target: X-box-binding protein 1 (Homo sapiens) (UniProt P17861); test: ATG_Xbp1_CIS: Attagene CIS-FACTORIAL HepG2 Assay for human X-box Binding Protein 1 (XBP1) (AID 2282972); conditions: HepG2 XBP1 cis-element reporter, Attagene multiplex; actives raise or lower the signal
X-box-binding protein 1 (Homo sapiens), sequence (P17861 whole entry, looked up): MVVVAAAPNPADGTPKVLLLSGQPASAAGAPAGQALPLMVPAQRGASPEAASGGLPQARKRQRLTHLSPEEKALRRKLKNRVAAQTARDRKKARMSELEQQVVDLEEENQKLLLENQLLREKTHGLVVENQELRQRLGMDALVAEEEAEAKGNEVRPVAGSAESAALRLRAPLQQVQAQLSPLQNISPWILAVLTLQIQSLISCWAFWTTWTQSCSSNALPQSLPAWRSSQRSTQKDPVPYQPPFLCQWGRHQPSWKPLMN
Outline: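 HepG2, transient MRTU transfection (cis-promoter driven), 24 h compound exposure. Total RNA → oligo(dT) RT → PCR → 6-FAM labeling → HpaI cut → CE. Bidirectional fit vs DMSO.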

[5] = ATG_M_19_TRANS: Attagene TRANS-FACTORIAL HepG2 Assay for M19 Transcription Factor (Internal Marker) (AID 2282974; active = hit-call score of the fitted dose curve at least 0.9, where 1 is the maximum); conditions: HepG2 Attagene TRANS-FACTORIAL M19 internal marker reporter
Outline: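 Using RT-PCR and capillary electrophoresis, reporter mRNA from transiently transfected human HepG2 cells was quantified following 24 h exposure; activity was fitted in the positive direction against DMSO.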

[6] = molecular target: Bile acid receptor (Homo sapiens) (UniProt Q96RI1); test: ATG_FXR_TRANS: Attagene TRANS-FACTORIAL HepG2 Assay for Farnesoid X Receptor (FXR) (AID 2282979; active = hit-call score of the fitted dose curve at least 0.9, where 1 is the maximum;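 also: hits raise reporter mRNA above DMSO so AC50 marks FXR activation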); conditions: HepG2 Attagene TRANS FXR-GAL4 reporter transcription
Bile acid receptor (Homo sapiens), sequence (Q96RI1 whole entry, looked up, the tested form may be a part): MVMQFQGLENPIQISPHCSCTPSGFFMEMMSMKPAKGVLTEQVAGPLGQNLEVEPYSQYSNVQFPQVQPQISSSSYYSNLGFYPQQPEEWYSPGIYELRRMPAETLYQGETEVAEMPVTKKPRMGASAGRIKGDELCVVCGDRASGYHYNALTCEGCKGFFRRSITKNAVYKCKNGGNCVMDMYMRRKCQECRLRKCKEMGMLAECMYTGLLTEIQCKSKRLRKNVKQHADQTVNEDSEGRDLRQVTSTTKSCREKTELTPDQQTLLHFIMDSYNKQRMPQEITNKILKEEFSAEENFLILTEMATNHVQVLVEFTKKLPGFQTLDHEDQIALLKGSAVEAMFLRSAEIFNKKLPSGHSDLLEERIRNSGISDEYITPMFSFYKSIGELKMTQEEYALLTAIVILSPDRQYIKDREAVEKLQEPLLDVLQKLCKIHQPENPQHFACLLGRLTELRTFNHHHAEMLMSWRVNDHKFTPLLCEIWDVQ
Outline: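 Transient transfection of HepG2 with multiplexed GAL4-UAS reporter units; exogenous FXR-GAL4 chimera. Dose 24 h → TriZol RNA → oligo(dT) RT → PCR, 6-FAM primer extension, HpaI cut → CE. Gain vs DMSO.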

[7] = molecular target: Oxysterols receptor LXR-alpha (Homo sapiens) (UniProt Q13133); test: ATG_LXRa_TRANS: Attagene TRANS-FACTORIAL HepG2 Assay for human Liver X Receptor alpha (LXRa) (AID 2282980; active = hit-call score of the fitted dose curve at least 0.9, where 1 is the maximum); conditions: HepG2 Attagene TRANS reporter, LXRa transactivation
Oxysterols receptor LXR-alpha (Homo sapiens), sequence (Q13133 whole entry, looked up, the tested form may be a part): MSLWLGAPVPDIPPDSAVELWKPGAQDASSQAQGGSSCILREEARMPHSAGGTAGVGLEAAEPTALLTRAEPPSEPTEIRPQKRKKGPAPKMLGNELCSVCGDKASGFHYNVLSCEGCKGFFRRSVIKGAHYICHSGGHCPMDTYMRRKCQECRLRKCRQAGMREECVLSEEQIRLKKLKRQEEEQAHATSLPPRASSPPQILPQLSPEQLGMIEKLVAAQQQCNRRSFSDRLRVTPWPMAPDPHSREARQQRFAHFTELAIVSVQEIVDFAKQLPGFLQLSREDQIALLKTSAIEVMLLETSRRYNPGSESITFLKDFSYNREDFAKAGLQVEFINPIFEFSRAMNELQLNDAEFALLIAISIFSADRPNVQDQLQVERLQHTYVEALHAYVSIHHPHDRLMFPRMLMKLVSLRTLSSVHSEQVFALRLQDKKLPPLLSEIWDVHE
Outline: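 Transfect HepG2 with GAL4-UAS multiplex reporter constructs (TRANS format, chimeric receptor-GAL4); treat 24 h; extract RNA, reverse-transcribe, PCR-amplify, FAM-label, HpaI-digest; resolve fragments by capillary electrophoresis. Upward response vs DMSO.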

[8] = molecular target: Transcriptional activator Myb (Homo sapiens) (UniProt P10242); test: ATG_Myb_CIS: Attagene CIS-FACTORIAL HepG2 Assay for human Myeloblastosis (Myb) Proto-Oncogene Transcription Factor (AID 2282986); conditions: HepG2 Attagene CIS-FACTORIAL Myb reporter transcription; actives raise or lower the signal
Transcriptional activator Myb (Homo sapiens), sequence (P10242 whole entry, looked up): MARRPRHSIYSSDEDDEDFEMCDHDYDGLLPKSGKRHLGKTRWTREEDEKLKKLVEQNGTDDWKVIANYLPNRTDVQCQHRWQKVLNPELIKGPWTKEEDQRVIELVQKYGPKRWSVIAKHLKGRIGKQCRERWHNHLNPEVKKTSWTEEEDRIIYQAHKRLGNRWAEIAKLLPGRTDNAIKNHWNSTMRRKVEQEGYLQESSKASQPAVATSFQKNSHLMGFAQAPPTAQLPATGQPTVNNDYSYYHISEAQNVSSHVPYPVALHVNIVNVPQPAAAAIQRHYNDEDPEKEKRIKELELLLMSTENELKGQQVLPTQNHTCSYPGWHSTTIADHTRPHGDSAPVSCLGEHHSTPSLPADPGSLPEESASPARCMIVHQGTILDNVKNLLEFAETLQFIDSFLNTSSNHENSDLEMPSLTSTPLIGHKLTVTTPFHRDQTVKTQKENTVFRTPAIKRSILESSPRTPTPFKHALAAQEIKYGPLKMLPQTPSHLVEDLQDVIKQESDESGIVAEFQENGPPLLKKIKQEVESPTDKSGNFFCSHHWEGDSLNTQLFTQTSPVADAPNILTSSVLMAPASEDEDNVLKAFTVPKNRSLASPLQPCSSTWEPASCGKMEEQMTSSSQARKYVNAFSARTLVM
Outline: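 In this HepG2 transient-transfection format, cis-regulated reporter mRNA is quantified 24 h post-dosing by RT-PCR with capillary electrophoresis, fitted bidirectionally to DMSO baseline.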

[9] = molecular target: Nuclear respiratory factor 1 (Homo sapiens) (UniProt Q16656); test: ATG_NRF1_CIS: Attagene CIS-FACTORIAL HepG2 Assay for human Nuclear Respiratory Factor 1 (NRF1) Orphan Gene (AID 2282987); conditions: HepG2 NRF1 cis-element reporter, Attagene multiplex; actives raise or lower the signal
Nuclear respiratory factor 1 (Homo sapiens), sequence (Q16656 whole entry, looked up): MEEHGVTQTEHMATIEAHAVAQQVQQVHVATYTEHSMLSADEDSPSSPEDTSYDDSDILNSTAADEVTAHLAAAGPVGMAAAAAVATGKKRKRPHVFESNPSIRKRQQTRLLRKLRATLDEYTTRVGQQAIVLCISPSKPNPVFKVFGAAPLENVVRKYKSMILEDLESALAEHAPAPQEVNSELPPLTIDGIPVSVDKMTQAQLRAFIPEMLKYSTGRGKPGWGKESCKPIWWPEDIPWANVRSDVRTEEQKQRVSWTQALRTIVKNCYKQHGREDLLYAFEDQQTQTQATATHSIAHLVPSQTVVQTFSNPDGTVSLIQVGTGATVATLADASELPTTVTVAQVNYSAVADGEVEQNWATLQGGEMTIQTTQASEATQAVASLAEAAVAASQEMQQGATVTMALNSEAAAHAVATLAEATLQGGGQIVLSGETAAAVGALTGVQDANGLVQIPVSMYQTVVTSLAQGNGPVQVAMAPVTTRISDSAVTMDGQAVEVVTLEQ
Outline: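 Using DMSO as baseline, gain- or loss-of-signal was fitted for reporter mRNA levels in HepG2 cells transiently transfected with cis-regulated reporter units. Samples were taken 24 h after dosing and read by RT-PCR with capillary electrophoresis.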

[10] = ATG_GAL4_TRANS: Attagene TRANS-FACTORIAL HepG2 Assay for GAL4 (Internal Marker) (AID 2282976; active = hit-call score of the fitted dose curve at least 0.9, where 1 is the maximum); conditions: HepG2 Attagene TRANS GAL4 internal marker reporter
Outline: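 First, HepG2 cells were transfected with reporter units under GAL4-UAS control. Next, they were treated with chemical for 24 h. Finally, RNA was reverse-transcribed, PCR-amplified, FAM-labelled and resolved by capillary electrophoresis, with induction scored against DMSO.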

[11] = molecular target: Oxysterols receptor LXR-beta (Homo sapiens) (UniProt P55055); test: ATG_LXRb_TRANS: Attagene TRANS-FACTORIAL HepG2 Assay for human Liver X Receptor beta (LXRb) (AID 2282981; active = hit-call score of the fitted dose curve at least 0.9, where 1 is the maximum); conditions: HepG2 Attagene TRANS GAL4-LXRb reporter, mRNA
Oxysterols receptor LXR-beta (Homo sapiens), sequence (P55055 whole entry, looked up, the tested form may be a part): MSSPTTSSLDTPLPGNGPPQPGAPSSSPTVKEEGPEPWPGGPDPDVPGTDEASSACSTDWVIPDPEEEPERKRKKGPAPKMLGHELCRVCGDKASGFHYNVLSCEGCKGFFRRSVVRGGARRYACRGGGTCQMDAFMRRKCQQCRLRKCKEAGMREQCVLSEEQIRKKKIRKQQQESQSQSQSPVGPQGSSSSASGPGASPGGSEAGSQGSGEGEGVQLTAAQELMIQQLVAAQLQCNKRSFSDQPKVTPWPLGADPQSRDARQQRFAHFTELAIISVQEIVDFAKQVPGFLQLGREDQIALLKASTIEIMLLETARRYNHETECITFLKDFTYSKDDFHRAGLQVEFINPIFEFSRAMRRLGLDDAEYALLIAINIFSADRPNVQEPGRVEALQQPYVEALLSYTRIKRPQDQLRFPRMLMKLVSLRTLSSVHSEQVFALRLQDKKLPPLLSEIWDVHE
Outline: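 HepG2 cells transiently transfected with multiple reporter transcription units carrying chimeric NR-Gal4 proteins acting on GAL4-UAS reporters; compound exposure 24 h. Reporter mRNA quantified by RT-PCR, 6-FAM labelling, HpaI digestion and capillary electrophoresis; gain of signal versus DMSO.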

[12] = ATG_M_06_TRANS: Attagene TRANS-FACTORIAL HepG2 Assay for M06 Transcription Factor (Internal Marker) (AID 2282983; active = hit-call score of the fitted dose curve at least 0.9, where 1 is the maximum;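 also: reporter transcript level by RT-PCR then capillary electrophoresis fluorescence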); conditions: HepG2 Attagene TRANS M06 internal marker reporter
Outline: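 Transfect HepG2 with MRTUs → dose compounds 24 h → isolate RNA, oligo(dT) RT → PCR with reporter primers → 6-FAM primer extension → HpaI digest → CE fragment analysis. Positive direction vs DMSO.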

[13] = ATG_M_32_TRANS: Attagene TRANS-FACTORIAL HepG2 Assay for M32 Transcription Factor (Internal Marker) (AID 2282984; active = hit-call score of the fitted dose curve at least 0.9, where 1 is the maximum;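 also: transcript level of a background control reporter unit measured by RT-PCR and capillary electrophoresis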); conditions: HepG2 Attagene TRANS M32 internal marker reporter
Outline: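 HepG2 cells transiently transfected with multiple GAL4-UAS reporter transcription units, dosed for 24 hours; reporter mRNA quantified by RT-PCR, 6-FAM primer extension, HpaI digestion and capillary electrophoresis. Gain-of-signal fitted versus DMSO baseline; internal background-control marker.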

[14] = molecular target: Nuclear receptor subfamily 4 group A member 2 (Homo sapiens) (UniProt P43354); test: ATG_NURR1_TRANS: Attagene TRANS-FACTORIAL HepG2 Assay for human Nuclear Receptor Related Protein 1 (NURR1) (AID 2282985; active = hit-call score of the fitted dose curve at least 0.9, where 1 is the maximum); conditions: HepG2 Attagene TRANS reporter, mRNA readout
Outline: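 HepG2 cells transiently transfected with GAL4-UAS reporter units and chimeric NR-Gal4 constructs; chemical exposure 24 h. Reporter mRNA quantified by RT-PCR, fluorescent labelling and capillary electrophoresis; gain of signal fitted relative to DMSO baseline.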

[15] = molecular target: Nuclear receptor subfamily 1 group I member 3 (Homo sapiens) (UniProt Q14994); test: ATG_CAR_TRANS: Attagene TRANS-FACTORIAL HepG2 Assay for human Constitutive Androstane Receptor (CAR) (AID 2282969; active = hit-call score of the fitted dose curve at least 0.9, where 1 is the maximum;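 also: activators raise reporter mRNA above DMSO so AC50 marks induction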); conditions: HepG2 Attagene TRANS-FACTORIAL CAR reporter
Outline: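 HepG2 cells transiently transfected with multiplexed GAL4-UAS reporter units expressing chimeric NR-Gal4 proteins; compound exposure 24 h. Reporter mRNA measured by RT-PCR, 6-FAM labelling, HpaI digestion and capillary electrophoresis; gain-of-signal fitted against DMSO baseline.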

[16] = molecular target: Steroid hormone receptor ERR1 (Homo sapiens) (UniProt P11474); test: ATG_ERRa_TRANS: Attagene TRANS-FACTORIAL HepG2 Assay for human Estrogen-Related Receptor alpha (ERRa) (AID 2282971; active = hit-call score of the fitted dose curve at least 0.9, where 1 is the maximum); conditions: HepG2 Attagene TRANS reporter, ERRa transactivation
Steroid hormone receptor ERR1 (Homo sapiens), sequence (P11474 whole entry, looked up, the tested form may be a part): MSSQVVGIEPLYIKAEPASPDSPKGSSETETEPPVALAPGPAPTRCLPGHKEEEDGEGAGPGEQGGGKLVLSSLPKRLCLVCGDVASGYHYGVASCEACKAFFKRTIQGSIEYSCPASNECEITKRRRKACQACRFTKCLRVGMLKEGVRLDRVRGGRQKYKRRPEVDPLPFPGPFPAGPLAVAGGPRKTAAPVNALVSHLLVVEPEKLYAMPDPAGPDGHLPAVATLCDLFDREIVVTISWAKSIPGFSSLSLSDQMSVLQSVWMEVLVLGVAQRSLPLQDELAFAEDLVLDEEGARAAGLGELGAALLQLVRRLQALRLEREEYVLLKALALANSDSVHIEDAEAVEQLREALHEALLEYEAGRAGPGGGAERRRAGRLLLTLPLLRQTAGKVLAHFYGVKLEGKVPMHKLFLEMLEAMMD
Outline: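 Reporter transcript induction was quantified by RT-PCR and capillary electrophoresis of FAM-labelled, HpaI-cut products after 24 h treatment of HepG2 cells carrying transiently transfected GAL4-UAS reporter units and an exogenous ERRa-Gal4 fusion; activity scored as increase over DMSO.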

[17] = molecular target: Glucocorticoid receptor (Homo sapiens) (UniProt P04150); test: ATG_GR_TRANS: Attagene TRANS-FACTORIAL HepG2 Assay for human Glucocorticoid Receptor (GR) (AID 2282978; active = hit-call score of the fitted dose curve at least 0.9, where 1 is the maximum;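 also: activators score as hits since higher reporter transcript over DMSO is fitted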); conditions: HepG2 Attagene TRANS GR reporter, mRNA transcription
Outline: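 Exogenous NR-GAL4 fusion activity was assessed through induced GAL4-UAS reporter transcripts in transfected human HepG2 cells, quantified after 24 h by RT-PCR and fluorescent capillary electrophoresis with DMSO as baseline.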

[18] = molecular target: Estrogen-related receptor gamma (Homo sapiens) (UniProt P62508); test: ATG_ERRg_TRANS: Attagene TRANS-FACTORIAL HepG2 Assay for human Estrogen-Related Receptor gamma (ERRg) (AID 2282977; active = hit-call score of the fitted dose curve at least 0.9, where 1 is the maximum;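 also: hits increase reporter signal over DMSO so potencies reflect activators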); conditions: HepG2 Attagene TRANS reporter, ERRg transactivation
Estrogen-related receptor gamma (Homo sapiens), sequence (P62508 whole entry, looked up, the tested form may be a part): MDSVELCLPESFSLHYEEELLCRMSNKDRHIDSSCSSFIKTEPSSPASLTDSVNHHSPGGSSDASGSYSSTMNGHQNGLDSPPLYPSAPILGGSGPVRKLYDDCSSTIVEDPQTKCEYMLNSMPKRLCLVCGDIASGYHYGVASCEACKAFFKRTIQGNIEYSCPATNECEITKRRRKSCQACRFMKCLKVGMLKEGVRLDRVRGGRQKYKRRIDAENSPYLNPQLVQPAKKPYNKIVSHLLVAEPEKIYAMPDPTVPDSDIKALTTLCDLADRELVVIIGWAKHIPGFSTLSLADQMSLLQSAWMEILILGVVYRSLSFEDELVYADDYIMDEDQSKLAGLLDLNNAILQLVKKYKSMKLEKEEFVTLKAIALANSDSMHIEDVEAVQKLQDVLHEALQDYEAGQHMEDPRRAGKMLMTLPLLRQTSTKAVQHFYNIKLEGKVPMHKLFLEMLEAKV
Outline: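 HepG2 cells transiently transfected with multiplexed GAL4-UAS reporter units and chimeric NR-Gal4 constructs were exposed to test chemicals for 24 h. Reporter mRNA was measured by RT-PCR, 6-FAM primer extension, HpaI digestion and capillary electrophoresis; gain-of-signal versus DMSO.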

[19] = molecular target: Hepatocyte nuclear factor 4-alpha (Homo sapiens) (UniProt P41235); test: ATG_HNF4a_TRANS: Attagene TRANS-FACTORIAL HepG2 Assay for human Hepatocyte Nuclear Factor 4 alpha (HNF4a) (AID 2282982; active = hit-call score of the fitted dose curve at least 0.9, where 1 is the maximum); conditions: HepG2 HNF4a transactivation reporter, mRNA readout
Hepatocyte nuclear factor 4-alpha (Homo sapiens), sequence (P41235 whole entry, looked up, the tested form may be a part): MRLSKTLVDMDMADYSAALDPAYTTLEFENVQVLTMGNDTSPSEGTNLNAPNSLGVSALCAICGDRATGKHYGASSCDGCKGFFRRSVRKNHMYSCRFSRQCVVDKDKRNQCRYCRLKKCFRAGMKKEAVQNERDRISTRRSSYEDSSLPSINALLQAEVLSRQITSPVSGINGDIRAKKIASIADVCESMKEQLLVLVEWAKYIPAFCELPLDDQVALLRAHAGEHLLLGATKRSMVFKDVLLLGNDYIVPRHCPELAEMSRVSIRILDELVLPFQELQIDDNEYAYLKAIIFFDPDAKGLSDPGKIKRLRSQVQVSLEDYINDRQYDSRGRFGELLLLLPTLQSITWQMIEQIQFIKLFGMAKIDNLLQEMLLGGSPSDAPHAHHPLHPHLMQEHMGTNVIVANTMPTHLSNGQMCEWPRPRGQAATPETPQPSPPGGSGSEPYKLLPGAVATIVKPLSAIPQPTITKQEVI
Outline: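 HepG2 cells transiently transfected with multiplexed GAL4-UAS reporter units responsive to chimeric NR-GAL4 proteins; compound exposure 24 h. Reporter mRNA quantified by RT-PCR, 6-FAM labelling, HpaI digestion and capillary electrophoresis; gain of signal versus DMSO baseline.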

[20] = ATG_VDRE_CIS: Attagene CIS-FACTORIAL HepG2 Assay for human Vitamin D Receptor Element (VDRE) (AID 2282968); conditions: HepG2 VDRE cis-reporter transcription, actives raise or lower the signal
Outline: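 HepG2 cells transiently transfected with cis-element reporter units, dosed 24 h; reporter mRNA measured by RT-PCR, 6-FAM labeling, HpaI digestion and capillary electrophoresis. Activity fitted bidirectionally against DMSO baseline.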

Measured: AC50

CN(C)CCCN(C)CCCN(C)C
inactive: [1] | [2] | [3] | [4] | [5] | [6] | [8] | [9]
active: [7] 23.8 µM

O=Cc1ccccc1C=O
inactive: [1] | [2] | [4] | [10] | [7] | [11] | [12] | [13] | [14] | [8] | [9]

CC(C)(O)c1ccc(CNC(=O)c2cccnc2Oc2ccc(F)cc2)cc1
not listed: [3] | [6] | [12] | [14] | [18] | [19] | [20]
inactive: all other assays above

COc1ccc(C(=O)Nc2nc3ccccc3c(NCc3ccccc3)c2C#N)cc1
not listed: [6] | [10] | [12] | [13] | [14] | [15] | [17] | [20]
inactive: all other assays above

CCCCCCCCCCCCCCOS(=O)(=O)O
active: [2] 15.1 µM
inactive: [1] | [20] | [4] | [12] | [8] | [9]

CCc1cc(C2=C(C(=O)O)N(c3ccccc3C(F)(F)F)S(=O)(=O)c3ccccc32)cc2c1OCO2
inactive: [1] | [2] | [4] | [10] | [12] | [13] | [8] | [9]
active: [20] 11.8 µM

O=C1NC(=O)C(c2ccccc2)(c2ccccc2)N1
inactive: [1] | [2] | [4] | [19] | [12] | [13] | [8] | [9]

O=C1O[C@H]([C@H](O)CO)C(O)=C1O
inactive: [1] | [2] | [4] | [5] | [10] | [13] | [8] | [9]

CCOCCOCCO
inactive: [1] | [2] | [16] | [4] | [5] | [10] | [18] | [13] | [8] | [9]

CC(=O)OC1CC(C)OC(C)O1 (stereo not drawn)
not listed: [3] | [7] | [12] | [17] | [19] | [20]
inactive: all other assays above

COC(=O)[C@H]1[C@H]2C[C@@H]3c4[nH]c5cc(OC)ccc5c4CCN3C[C@H]2C[C@@H](OC(=O)c2cc(OC)c(OC)c(OC)c2)[C@@H]1OC
inactive: [1] | [2] | [4] | [12] | [13] | [8] | [9]

CN(C)CCCN1c2ccccc2Sc2ccc(Cl)cc21
inactive: [1] | [2] | [4] | [6] | [11] | [12] | [13] | [8] | [9]
active: [20] 11.1 µM
